This passage reports binding signal results from article PMC5700166.

Holding throughout (assay): protein-binding microarray (PBM); PBM: ~300 nM protein, 6 mM HEPES pH 7.8, 80 mM KCl, 0.5 mM EDTA, 0.5 mM EGTA, 6% glycerol, 35 ng/ul poly-dIdC, 1% milk, 1 h, room temperature; Ap Aiptasia and Nv Nematostella (sea anemones) / Co Capsaspora / Aq Amphimedon (sponge) / Dm Drosophila / Hu human; RHD is the Rel homology domain; high values mean tight binding
Common to all, as to conditions: dsDNA, one strand shown

One assay has as its target T1, GST-Ap-NF-kB RHD (Exaiptasia pallida (Aiptasia), UniProt A0A913YAJ5 2-422).
T1 sequence: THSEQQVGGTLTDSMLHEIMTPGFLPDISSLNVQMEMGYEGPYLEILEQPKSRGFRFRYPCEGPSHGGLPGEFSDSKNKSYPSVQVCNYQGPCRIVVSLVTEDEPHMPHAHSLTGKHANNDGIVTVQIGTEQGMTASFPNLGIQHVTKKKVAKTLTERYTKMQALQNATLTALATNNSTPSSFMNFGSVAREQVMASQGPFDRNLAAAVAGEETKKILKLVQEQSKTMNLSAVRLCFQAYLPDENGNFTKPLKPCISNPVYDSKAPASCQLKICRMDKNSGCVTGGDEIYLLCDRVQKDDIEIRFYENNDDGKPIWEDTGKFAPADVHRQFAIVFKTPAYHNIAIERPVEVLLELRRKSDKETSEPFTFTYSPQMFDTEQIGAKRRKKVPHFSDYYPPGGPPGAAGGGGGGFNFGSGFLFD

The target in assay [1] is T2, GST-Nv-NF-kB (Cys allele) (Nematostella vectensis, UniProt E5G601 2-411).
T2 sequence: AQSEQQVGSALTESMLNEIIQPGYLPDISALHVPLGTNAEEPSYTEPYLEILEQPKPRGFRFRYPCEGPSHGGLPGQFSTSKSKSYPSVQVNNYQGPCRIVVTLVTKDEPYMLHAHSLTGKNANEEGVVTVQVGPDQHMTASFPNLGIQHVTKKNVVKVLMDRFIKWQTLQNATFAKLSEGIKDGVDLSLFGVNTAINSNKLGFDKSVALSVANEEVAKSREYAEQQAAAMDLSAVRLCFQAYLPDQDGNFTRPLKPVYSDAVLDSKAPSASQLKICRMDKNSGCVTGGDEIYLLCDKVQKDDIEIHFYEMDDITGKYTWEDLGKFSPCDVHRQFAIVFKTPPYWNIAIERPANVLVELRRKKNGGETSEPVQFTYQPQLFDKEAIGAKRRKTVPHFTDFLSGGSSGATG

The target of assay [2] is T3, GST-Nv-NF-kB (Ser allele) (Nematostella vectensis, UniProt A7UNT2 2-411).
T3 sequence: T2 sequence with Q21R, C66S, S207N, E215Q, V217A, E225K, A268E, D399E

Another assay concerns the target T4, GST-Co-NF-kB (Capsaspora owczarzaki, UniProt F1ARL5 200-546).
T4 sequence: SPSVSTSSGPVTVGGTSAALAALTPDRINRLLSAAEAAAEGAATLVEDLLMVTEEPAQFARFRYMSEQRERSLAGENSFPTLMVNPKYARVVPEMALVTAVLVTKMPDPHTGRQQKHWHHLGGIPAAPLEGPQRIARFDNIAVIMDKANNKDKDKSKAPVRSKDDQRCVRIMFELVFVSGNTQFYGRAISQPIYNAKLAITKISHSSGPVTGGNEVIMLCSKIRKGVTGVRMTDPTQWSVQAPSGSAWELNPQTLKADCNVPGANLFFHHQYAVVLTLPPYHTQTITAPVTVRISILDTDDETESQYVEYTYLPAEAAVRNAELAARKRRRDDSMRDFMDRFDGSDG

Another assay addresses T5, GST-Dm-Relish (Drosophila melanogaster, UniProt Q94527 99-473).
T5 sequence: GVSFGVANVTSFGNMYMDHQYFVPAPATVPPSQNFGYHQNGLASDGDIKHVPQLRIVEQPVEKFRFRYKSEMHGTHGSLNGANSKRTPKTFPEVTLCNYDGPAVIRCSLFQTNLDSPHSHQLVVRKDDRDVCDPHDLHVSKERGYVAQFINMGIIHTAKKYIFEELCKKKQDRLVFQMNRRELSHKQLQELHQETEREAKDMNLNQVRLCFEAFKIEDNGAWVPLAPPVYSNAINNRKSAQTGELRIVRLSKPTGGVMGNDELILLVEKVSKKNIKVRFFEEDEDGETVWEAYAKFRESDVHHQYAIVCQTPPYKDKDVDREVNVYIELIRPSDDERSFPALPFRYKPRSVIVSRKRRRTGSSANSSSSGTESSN

Another assay addresses T6, GST-Aq-NF-kB (Amphimedon queenslandica, UniProt A9Y5G7 2-389).
T6 sequence: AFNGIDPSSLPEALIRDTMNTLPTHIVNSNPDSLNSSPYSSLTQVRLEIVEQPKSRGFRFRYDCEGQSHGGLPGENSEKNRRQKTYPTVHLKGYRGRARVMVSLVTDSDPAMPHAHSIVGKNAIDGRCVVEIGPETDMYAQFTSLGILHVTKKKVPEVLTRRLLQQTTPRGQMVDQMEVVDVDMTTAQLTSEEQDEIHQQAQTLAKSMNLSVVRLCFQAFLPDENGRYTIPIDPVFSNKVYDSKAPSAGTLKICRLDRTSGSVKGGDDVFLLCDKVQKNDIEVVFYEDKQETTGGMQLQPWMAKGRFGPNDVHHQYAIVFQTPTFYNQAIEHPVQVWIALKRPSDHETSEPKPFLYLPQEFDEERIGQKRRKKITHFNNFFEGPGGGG

The target in another assay is GST-Hu-p50 (Homo sapiens, UniProt P19838 7-356).
GST-Hu-p50, sequence (P19838 7-356): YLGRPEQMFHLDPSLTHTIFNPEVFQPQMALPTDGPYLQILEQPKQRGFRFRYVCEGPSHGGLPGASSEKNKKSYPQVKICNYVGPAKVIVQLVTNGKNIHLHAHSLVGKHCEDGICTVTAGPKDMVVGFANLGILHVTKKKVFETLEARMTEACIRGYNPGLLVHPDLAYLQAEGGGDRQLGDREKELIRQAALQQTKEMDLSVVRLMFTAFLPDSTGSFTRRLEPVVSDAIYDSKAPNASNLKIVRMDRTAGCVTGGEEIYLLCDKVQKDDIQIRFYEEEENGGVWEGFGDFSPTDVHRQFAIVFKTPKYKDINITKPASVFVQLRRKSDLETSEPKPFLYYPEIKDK

Positions count from the first letter of the chain named.

Turning to “CCGATTAACATCAGGGGAAAAGATGATGTTAATCGGGTCTTGATTCGCTTGACGCTGCTG”, the binding signal in the assay with GST-Ap-NF-kB RHD turned out to be 5.46 z-score; in assay [1], 6.76 z-score; in assay [2], 9.01 z-score; in the assay with GST-Co-NF-kB, 7.74 z-score; in the assay with GST-Dm-Relish, 1.82 z-score; with GST-Aq-NF-kB, 4.78 z-score. Moreover, the binding signal with GST-Hu-p50 amounted to 5.18 z-score.
Take “CCGATTAACATCAGGGGGAACCCTGATGTTAATCGGGTCTTGATTCGCTTGACGCTGCTG”: the binding signal worked out at 8.64 z-score with GST-Ap-NF-kB RHD; 7.75 z-score in assay [1]; 7.25 z-score in assay [2]; 8.49 z-score with GST-Co-NF-kB; 9.93 z-score with GST-Dm-Relish; 8.13 z-score with GST-Aq-NF-kB. In addition, the binding signal with GST-Hu-p50 is 6.39 z-score.
For “CCGATTAACATCAGAACTTCCCCTGATGTTAATCGGGTCTTGATTCGCTTGACGCTGCTG”, the binding signal with GST-Ap-NF-kB RHD is 7.33 z-score; in assay [1], 9 z-score; in assay [2] it was 7.95 z-score; in the assay with GST-Co-NF-kB it was 6.75 z-score; with GST-Dm-Relish, 7.85 z-score; with GST-Aq-NF-kB it was 7.57 z-score. Besides, in the assay with GST-Hu-p50, the binding signal stood at 6.4 z-score.
As for “CCGATTAACATCAAGGGAAATCCTGATGTTAATCGGGTCTTGATTCGCTTGACGCTGCTG”, the binding signal in the assay with GST-Ap-NF-kB RHD is 5.35 z-score; in assay [1], 7.47 z-score; in assay [2], 6.52 z-score; with GST-Co-NF-kB, 3.33 z-score; in the assay with GST-Dm-Relish, 6.05 z-score; in the assay with GST-Aq-NF-kB, 6.57 z-score. This sequence came in with a binding signal in the assay with GST-Hu-p50 of 4.65 z-score.
For the sequence “CCGATTAACATCAAGGGTGGGAATGATGTTAATCGGGTCTTGATTCGCTTGACGCTGCTG”, the binding signal in the assay with GST-Ap-NF-kB RHD amounted to 1.69 z-score; in assay [1], 1.84 z-score; in assay [2], 1.42 z-score; in the assay with GST-Co-NF-kB, 2.88 z-score; in the assay with GST-Dm-Relish, 1.66 z-score; with GST-Aq-NF-kB, 2.63 z-score. Further, in the assay with GST-Hu-p50, the binding signal amounted to 1.83 z-score.
On to “CCGATTAACATCACAACTTCCCCTGATGTTAATCGGGTCTTGATTCGCTTGACGCTGCTG”, for which the binding signal in the assay with GST-Ap-NF-kB RHD turned out to be 6.77 z-score; in assay [1], 8.34 z-score; in assay [2] it was 9.8 z-score; with GST-Co-NF-kB, 5.34 z-score; with GST-Dm-Relish it was 6.89 z-score; with GST-Aq-NF-kB, 6.51 z-score. Further, the binding signal in the assay with GST-Hu-p50 was determined as 6.13 z-score.
In the case of “CCGATTAACATCACCCATTTCCCTGATGTTAATCGGGTCTTGATTCGCTTGACGCTGCTG”, the binding signal with GST-Ap-NF-kB RHD is 2.51 z-score; in assay [1], 3.07 z-score; in assay [2], 3.99 z-score; with GST-Co-NF-kB, 3 z-score; with GST-Dm-Relish, 1.35 z-score; with GST-Aq-NF-kB it was 2.52 z-score. The same sequence yielded a binding signal in the assay with GST-Hu-p50 of 2.57 z-score.
Regarding “CCGATTAACATCAGGGGAGGTTATGATGTTAATCGGGTCTTGATTCGCTTGACGCTGCTG”, the binding signal in the assay with GST-Ap-NF-kB RHD came to 4.62 z-score; in assay [1], 3.22 z-score; in assay [2], 4.77 z-score; in the assay with GST-Co-NF-kB, 4.52 z-score; in the assay with GST-Dm-Relish, 1.82 z-score; with GST-Aq-NF-kB, 3.84 z-score. In the assay with GST-Hu-p50, this sequence came in with a binding signal of 3.74 z-score.
As to “CCGATTAACATCAGGCAATCCCCTGATGTTAATCGGGTCTTGATTCGCTTGACGCTGCTG”, the binding signal with GST-Ap-NF-kB RHD was 7.27 z-score; in assay [1], 7.19 z-score; in assay [2] it was 6.86 z-score; in the assay with GST-Co-NF-kB it was 1.6 z-score; with GST-Dm-Relish it was 6.78 z-score; with GST-Aq-NF-kB it was 7.01 z-score. This sequence gave a binding signal in the assay with GST-Hu-p50 of 5.39 z-score.
As to “CCGATTAACATCAAGGGGGATATTGATGTTAATCGGGTCTTGATTCGCTTGACGCTGCTG”, the binding signal in the assay with GST-Ap-NF-kB RHD came out at 5.89 z-score; in assay [1] it was 6.77 z-score; in assay [2], 7.37 z-score; with GST-Co-NF-kB it was 5.64 z-score; with GST-Dm-Relish, 5.23 z-score; with GST-Aq-NF-kB, 6.15 z-score. Moreover, in the assay with GST-Hu-p50, the binding signal was determined as 6.33 z-score.
Consider “CCGATTAACATCAAGATTTTCCCTGATGTTAATCGGGTCTTGATTCGCTTGACGCTGCTG”, for which the binding signal came to 4.58 z-score with GST-Ap-NF-kB RHD; 6.22 z-score in assay [1]; 7.42 z-score in assay [2]; 5.04 z-score in the assay with GST-Co-NF-kB; 1.5 z-score in the assay with GST-Dm-Relish; 5.78 z-score with GST-Aq-NF-kB. Besides, the binding signal with GST-Hu-p50 amounted to 4.29 z-score.
